The source of these data is ChEMBL document CHEMBL4513216, “Probing the Open Global Health Chemical Diversity Library for Multistage-Active Starting Points for Next-Generation Antimalarials” (ACS Infect Dis, 2020).

Screen size: about 68,000 compounds; about 2,700 (4%) showed an effect of 50% or more. This is one part of a sample in which strong results are shown more often than they occur.

This assay concerns Plasmodium berghei. The assay is described as follows: Screen against P. berghei liver stage (PbLuc), transformed with Luciferase, at 2uM. The assay is classed as functional, HepG2. As to conditions: tested at 2 uM.
As for `CN(C)C(=O)COC1COC2(CCN(c3cnccn3)CC2)C1` (stereo unspecified), the INHIBITION amounted to -16.53%.

For `O=C1COc2ccc(C(=O)NS(=O)(=O)c3ccccc3F)cc2N1`, the INHIBITION is 8.37%.

`CCn1c(CN2CCCC(O)(c3ccc(F)cc3)CC2)cnc1SC` (stereo unspecified): the INHIBITION is reported as 49.87%.

`CN(C)c1ccc(CCCNC(=O)NCC(O)c2ccsc2)cc1` (stereo unspecified): the INHIBITION is 34.55%.

For the molecule `CCOCC(=O)N1C[C@H]2CC[C@@H](C1)N(Cc1ccccn1)C2=O`, the INHIBITION is on record as 37.77%.

Turning to `CCc1ncc(C(=O)NCCNc2ccncc2)s1`, the INHIBITION was -23%.

As for `CCc1csc(C2CCCN(C(=O)C3=NN(CC)C(=O)CC3)C2)n1` (stereo unspecified), the INHIBITION amounted to 3.9%.

`Cc1cc(CN2CCN(CC(O)c3ccc4c(c3)OCO4)CC2)no1` (stereo unspecified): the INHIBITION is listed as -19.1%.

Take `Cn1ncc2c(=O)[nH]c(CN(Cc3ccco3)C3CC3)nc21`: the INHIBITION is 5.09%.

`O=C(CN1CCCC(c2noc(C3CC3)n2)C1)N1CCCC1` (stereo unspecified): the INHIBITION was 19.45%.

As to `CCS(=O)(=O)N1CCOC2(CCCN(c3cccc(C#N)c3)C2)C1` (stereo unspecified), the INHIBITION turned out to be 56.76%.

Take `Cc1ccc2nc(CN3CCN(C4CCCCC4)C(=O)C3)cc(O)c2c1`: the INHIBITION is -17.17%.

Consider `CCn1cc(NC(=O)C2CCN(Cc3noc(C(C)C)n3)CC2)cn1`, for which the INHIBITION was -8.7%.

As to `CC(C)n1cnnc1C1CCCN(S(=O)(=O)CC2CCCC2)C1` (stereo unspecified), the INHIBITION is listed as 60.42%.

Regarding `CN(C)c1nc(N)nc(CN2CCC(c3ccccc3)CC2)n1`, the INHIBITION worked out at 29.6%.

With `CCCC1CCCN(C(=O)CCn2cccn2)CC1` (stereo unspecified), the INHIBITION was 63.68%.

As for `COCCN1C(=O)CC(N2CCN(c3ccc(F)cc3)CC2)C1=O` (stereo unspecified), the INHIBITION is on record as 39.9%.

On to `Cn1cnnc1C1CCN(C(=O)Cc2ccc3c(c2)OCCO3)CC1`, for which the INHIBITION was found to be 5.14%.

`O=c1oc(-c2cccs2)nn1CC(O)c1ccc(F)cc1` (stereo unspecified): the INHIBITION is on record as 29.61%.

In the case of `COc1cc(CN(C(=O)Nc2cccnc2OC)C2CC2)ccc1O`, the INHIBITION is -34.31%.

In the case of `CC(C)N1CCC(CC(=O)N(C)C(C)c2cncs2)CC1` (stereo unspecified), the INHIBITION is reported as 17.73%.

Consider `CCOCC(=O)N1C[C@@H]2COC[C@H](c3nc(C)no3)[C@@H]2C1`, for which the INHIBITION was found to be 64.16%.

Regarding `COc1ncccc1CN1CCn2c(Cn3cncn3)cnc2C1`, the INHIBITION is on record as -47.72%.

Regarding `O=C(CCc1ccccc1)NCC(O)c1c(F)cccc1F` (stereo unspecified), the INHIBITION was -17.44%.

Regarding `Cc1nc(CN2CCN(S(=O)(=O)N3CCCCC3)CC2)oc1C`, the INHIBITION came to 54.44%.

With `Cc1ccc(C(=O)N(C)Cc2nccn2CC(F)(F)F)cn1`, the INHIBITION is -4.59%.

Regarding `CN1CCN(C(=O)c2cnn(-c3ccccc3Cl)c2)CC1`, the INHIBITION stood at -1.02%.

Take `Fc1ccc(CN2CCC(c3n[nH]c4ncccc34)CC2)cc1F`: the INHIBITION was 19.51%.

Consider `CCn1cc2c(n1)CN(Cc1ccncc1)CC2COCC1CC1` (stereo unspecified), for which the INHIBITION is reported as 14.94%.

For the molecule `CC(C)CNc1cc(-c2c[nH]nc2C2CCN(C(=O)C3CC3)C2)ccn1` (stereo unspecified), the INHIBITION is 13.98%.

For the molecule `CNC(=O)c1ccc(N(C)C2CCC2)nn1`, the INHIBITION came to 67.28%.

For the molecule `Cc1cc(N2CCc3c(ncn3C3CC3)C2)nc(N)n1`, the INHIBITION was found to be -25.22%.

On to `CC(=O)N1CCCN(C(=O)NCc2cc[nH]n2)CC1`, for which the INHIBITION came to -27.69%.

As for `COCCn1cnc2ccc(NC(=O)CCCn3cccn3)cc2c1=O`, the INHIBITION amounted to 52.05%.

`Cc1nn(C)c(Oc2ccc(Cl)cc2)c1CN1CCC(CN)C1` (stereo unspecified): the INHIBITION came to 64.9%.

As for `CC(=O)NCCN1CCC(c2cccs2)CC1`, the INHIBITION was 26.64%.

With `O=C(C1CCCC1)N1CCOC(c2nc(-c3ncccn3)no2)C1` (stereo unspecified), the INHIBITION is 22.81%.

Consider `Cc1nc(Nc2ccccn2)cc(N2CCN(S(C)(=O)=O)CC2)n1`, for which the INHIBITION came out at 18.99%.

In the case of `Cn1cccc1C(=O)N1CCCN(CCCc2ccccc2)CC1`, the INHIBITION is listed as -25.8%.

As to `CCOc1c(OC)cc(C=Cc2ncc(C(=O)NC)s2)cc1OC`, the INHIBITION is 39.56%.

For `COCCS(=O)(=O)NC(C)c1ccc(-n2nc(C)cc2C)cc1` (stereo unspecified), the INHIBITION is reported as -25.82%.

On to `Cc1nn(-c2ccccc2)cc1C(=O)N1CCCC(n2cccn2)C1` (stereo unspecified), for which the INHIBITION is reported as 11.1%.

Regarding `CCOc1ccc2[nH]c3c(N(C)CC4OCCO4)ncnc3c2c1`, the INHIBITION was determined as 38.64%.

As for `Cc1ccc(C(CNCc2nccn2C)N2CCOCC2)s1` (stereo unspecified), the INHIBITION came to 69.82%.

On to `Cn1ncc(C(=O)O)c1C(=O)Nc1nc2ccc(Br)cc2s1`, for which the INHIBITION is 3.27%.

With `CC(NC(=O)NCc1cccnc1N(C)C)c1ccc(F)cc1` (stereo unspecified), the INHIBITION is on record as 59.21%.

With `CCNC(=O)[C@@H]1C[C@H](N)CN1C(=O)c1c[nH]c2ccccc12`, the INHIBITION is reported as 22.16%.

`CN(C)C(=O)Cc1ccc(-c2cccc3c2CCNC3)cc1`: the INHIBITION stood at 2.11%.

As for `CNC(=O)NC(=O)CN1CCN(CC(F)(F)F)CC1(C)C`, the INHIBITION is listed as 21.03%.

Consider `O=C(CN1CC(c2ccccc2)CC1=O)N1CCC(c2ncc[nH]2)CC1` (stereo unspecified), for which the INHIBITION is -63.6%.

In the case of `COCCNC(=O)N1CCN(C(=O)Cc2ccccc2F)CC1`, the INHIBITION stood at 1.06%.

On to `COc1c(CNC(C)c2sc(C)nc2C)c(C(C)C)nn1C` (stereo unspecified), for which the INHIBITION was 59.99%.

In the case of `CC(=O)NCCNC(=O)Nc1ccc(C)cc1OCc1ccccc1`, the INHIBITION was 3.22%.

Take `CC(c1ccccn1)N(C)C(=O)NCCn1c(=O)oc2ccccc21` (stereo unspecified): the INHIBITION is reported as 40.4%.

Take `COC(=O)N1CCC(Oc2ccc(C(=O)NCCN(C)C)cc2Cl)CC1`: the INHIBITION is listed as 30.62%.

As to `COCc1cc(NCCc2ccc(S(N)(=O)=O)cc2)n2nccc2n1`, the INHIBITION was 32.88%.

With `Cc1oc(CN(C)C(=O)c2ccc(C(F)(F)F)cc2)cc1C(=O)O`, the INHIBITION is on record as 40.4%.

`COc1cc(N2CC[C@@H](O)[C@@H]2Cc2ccccc2)ncn1`: the INHIBITION is on record as -30.57%.

As to `CCS(=O)(=O)c1ncc(CN(C)Cc2ccccc2Cl)n1CCOC`, the INHIBITION turned out to be -5.13%.

On to `Cc1nc(CO[C@@H]2CN(Cc3cccnc3)[C@@H]3COC[C@@H]32)cs1`, for which the INHIBITION is 55.66%.

`Cc1ccc(NC(C)(C)c2nnnn2-c2ccc(Cl)cc2)c(C)c1`: the INHIBITION is recorded as -0.62%.

Take `O=C(NCC1(O)CCC1)NC(c1cc(F)ccc1F)C1CC1` (stereo unspecified): the INHIBITION was determined as -5.74%.

As for `O=C(N1CCCC1)N1CCN(CC2CC2)c2ncccc2C1`, the INHIBITION is -3.08%.

On to `O=C(CCc1ccc(C(F)(F)F)cc1)N1CCCS1(=O)=O`, for which the INHIBITION is -24.72%.

For the molecule `CCn1cc(CN2CCN(CC(O)c3ccc(C)cc3C)CC2)cn1` (stereo unspecified), the INHIBITION was 35.73%.

In the case of `Cc1noc(C)c1CN1CCOC2(CCCN(c3nncs3)C2)C1` (stereo unspecified), the INHIBITION is on record as 31.96%.
